Some test systems named below: K-562 leukemia; MALME-3M melanoma; MDA-MB-231 breast; RXF 393 renal; SF-268 CNS; SF-295 CNS; SF-539 CNS; UACC-257 melanoma; HCT-15 colon; HT29 colon; SNB-75 CNS; SNB-19 CNS; U251 CNS; PC-3 prostate; SK-MEL-5 melanoma; UACC-62 melanoma; LOX IMVI melanoma; SK-MEL-28 melanoma; M14 melanoma.
Holding throughout (assay): NCI-60 one-dose screen, 48 h (100 = growth as untreated, 0 = no growth, -100 = all killed)
Conditions in all cases: 10 µM unless noted

Each structure is given as a SMILES string. The panel holds about 83,000 compounds, 20% with a hit somewhere; the sample as a whole holds those more often.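 Compound tested at a single concentration for 48 hours in 96-well plates; a percent growth value below 10 was scored as active.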 Unmarked numbers belong to inactive results. Calls of active or inactive are those of the source.

With `COC(=O)c1cc(Cl)cc([N+](=O)[O-])c1O`, the growth with K-562 leukemia is 68.9%; in the assay with MALME-3M melanoma, 114%; with MDA-MB-231 breast it was 123%; with RXF 393 renal, 97.1%; in the assay with SF-268 CNS, 112%; with SF-295 CNS it was 101%. The growth is 107% in the assay with SF-539 CNS; 100% in the assay with UACC-257 melanoma; 109% in the assay with HCT-15 colon; 110% in the assay with HT29 colon; 97.2% in the assay with SNB-75 CNS; 108% with SNB-19 CNS. In addition, the growth is 112% in the assay with U251 CNS; 97.3% in the assay with PC-3 prostate; 106% in the assay on SK-MEL-5 melanoma; 110% with UACC-62 melanoma; 114% in the assay with LOX IMVI melanoma; 120% with SK-MEL-28 melanoma.

Regarding `c1ccc(C2=Nc3ccccc3SC2)cc1`, the growth is 124% in the assay with K-562 leukemia; 99.3% in the assay on MALME-3M melanoma; 101% in the assay with MDA-MB-231 breast; 129% with RXF 393 renal; 97.2% in the assay on SF-295 CNS; 103% in the assay on SF-539 CNS. Further, the growth is 105% in the assay with UACC-257 melanoma; 103% in the assay on M14 melanoma; 105% in the assay on HCT-15 colon; 109% with HT29 colon; 109% with SNB-19 CNS; 94.9% with U251 CNS. Also, the growth in the assay on PC-3 prostate was 66.4%; in the assay with SK-MEL-5 melanoma it was 105%; with UACC-62 melanoma it was 96.7%; in the assay on LOX IMVI melanoma, 90.4%; in the assay on SK-MEL-28 melanoma it was 109%.

Take `CO[C@@]12[C@@H]3NC3CN1C1=C(C(=O)C(N)=C(C)C1=O)[C@@H]2COC(N)=O` (stereo not given in full): the growth was 28.7% with K-562 leukemia; -12% (active) in the assay with MALME-3M melanoma; 67.5% in the assay on MDA-MB-231 breast; 11.9% with RXF 393 renal; 5.61% (active) in the assay with SF-295 CNS; 11.8% with SF-539 CNS. Also, the growth in the assay on UACC-257 melanoma was -11.7% (active); with M14 melanoma, 2.4% (active); in the assay with HCT-15 colon, 26.4%; in the assay with HT29 colon, -18.1% (active); with SNB-75 CNS it was 2.19% (active); in the assay on SNB-19 CNS, 18.3%. Moreover, the growth with U251 CNS was 13.4%; in the assay on PC-3 prostate, 41.8%; with SK-MEL-5 melanoma, -96% (active); in the assay on UACC-62 melanoma it was -15.9% (active); with LOX IMVI melanoma, -50.2% (active); in the assay on SK-MEL-28 melanoma, 23%.

For `COc1cc2c(cc1I)-c1c(cc(OC)c(OC)c1OC)CC[C@@H]2NC(C)=O`, the growth with K-562 leukemia is 9.91% (active); in the assay on MALME-3M melanoma it was 72.4%; with MDA-MB-231 breast, -6.61% (active); in the assay on RXF 393 renal it was 29.8%; with SF-295 CNS, -1.65% (active); in the assay on SF-539 CNS it was -30.6% (active). The growth in the assay on UACC-257 melanoma is 56.7%; with M14 melanoma it was -12.9% (active); with HCT-15 colon it was 9.35% (active); in the assay with HT29 colon it was 4.21% (active); in the assay with SNB-75 CNS it was 27.7%; in the assay with SNB-19 CNS it was 28%. For the same compound, the growth in the assay with U251 CNS was 17.3%; in the assay with PC-3 prostate, 27.2%; in the assay with SK-MEL-5 melanoma it was 2.44% (active); in the assay on UACC-62 melanoma, 16.4%; in the assay with LOX IMVI melanoma it was 33.8%; with SK-MEL-28 melanoma, 41.6%.

For the compound `Nc1cccc(S(=O)(=O)c2cccc(N)c2)c1`, the growth in the assay on K-562 leukemia was 10.5%; in the assay with MALME-3M melanoma it was 115%; with MDA-MB-231 breast, 105%; in the assay with RXF 393 renal it was 138%; in the assay on SF-268 CNS, 107%; in the assay on SF-295 CNS it was 100%. Further, the growth was 113% in the assay on SF-539 CNS; 119% in the assay with UACC-257 melanoma; 107% with M14 melanoma; 114% in the assay on HCT-15 colon; 110% in the assay with HT29 colon; 88.3% in the assay on SNB-75 CNS. The growth was 133% in the assay with SNB-19 CNS; 113% in the assay on U251 CNS; 92% with PC-3 prostate; 113% in the assay with SK-MEL-5 melanoma; 102% in the assay on UACC-62 melanoma; 104% in the assay on LOX IMVI melanoma. Also, the growth with SK-MEL-28 melanoma is 126%.

For the compound `O=c1c2sc3ccccc3c2nnn1-c1ccc(F)c(Cl)c1`, the growth was 49.7% in the assay with K-562 leukemia; 58% in the assay on MALME-3M melanoma; 27.5% with MDA-MB-231 breast; 47.3% with RXF 393 renal; 4.36% (active) in the assay on SF-295 CNS; 65.4% with SF-539 CNS. Moreover, the growth is 64.1% in the assay on UACC-257 melanoma; 56.7% with HCT-15 colon; 69.9% in the assay on HT29 colon; 39.5% in the assay with SNB-75 CNS; 61.1% with SNB-19 CNS; 59.1% with U251 CNS. The growth in the assay on PC-3 prostate is 54.8%; with UACC-62 melanoma, 78.4%; with LOX IMVI melanoma, 58.1%; in the assay on SK-MEL-28 melanoma, 72.7%.

Turning to `COc1cc(-c2nc(-c3nc4cc(C(=O)c5ccccc5)ccc4[nH]3)cc3c2[nH]c2ccccc23)cc(OC)c1OC`, the growth was 80.3% in the assay with K-562 leukemia; 102% with MALME-3M melanoma; 86.4% in the assay on MDA-MB-231 breast; 93.8% in the assay with RXF 393 renal; 99.5% in the assay with SF-268 CNS; 77.1% in the assay with SF-295 CNS. The growth in the assay on SF-539 CNS was 80.6%; with UACC-257 melanoma, 109%; in the assay with M14 melanoma, 85.8%; with HCT-15 colon, 83.1%; in the assay with HT29 colon, 104%; in the assay on SNB-75 CNS it was 71.5%. For the same compound, the growth was 103% with SNB-19 CNS; 82% in the assay with U251 CNS; 65.8% in the assay on PC-3 prostate; 75.2% in the assay with SK-MEL-5 melanoma; 76% in the assay on UACC-62 melanoma; 85.2% in the assay with LOX IMVI melanoma. Also, in the assay on SK-MEL-28 melanoma, the growth was 102%.

As for `COc1cc(/C=C2\C(=O)Nc3ccc(N(C)C)cc32)cc(OC)c1OC`, the growth in the assay with K-562 leukemia is 21.8%; in the assay with MALME-3M melanoma it was 37.2%; with MDA-MB-231 breast it was 24.3%; with RXF 393 renal, -45% (active); with SF-295 CNS, 7.29% (active); in the assay with SF-539 CNS, 10.3%. Further, the growth in the assay with UACC-257 melanoma was -11% (active); in the assay with M14 melanoma, -3.91% (active); in the assay on HCT-15 colon, 17%; in the assay on HT29 colon, 9.36% (active); with SNB-75 CNS, -17.1% (active); in the assay on SNB-19 CNS it was 36.2%. In addition, the growth is 11.4% with U251 CNS; 35% in the assay on PC-3 prostate; 21.5% with SK-MEL-5 melanoma; -0.443% (active) in the assay on UACC-62 melanoma; 32.8% with LOX IMVI melanoma; 43.4% in the assay with SK-MEL-28 melanoma.

Regarding `COc1ccc(CCN2COc3c([C@@H](C)CCC=C(C)C)ccc(C)c3C2)cc1OC`, the growth with K-562 leukemia is 13.1%; in the assay with MALME-3M melanoma it was 48%; in the assay on MDA-MB-231 breast, 57%; with RXF 393 renal, 63.9%; with SF-295 CNS, 43.1%; with SF-539 CNS, 80.5%. Moreover, the growth was 48.1% in the assay with UACC-257 melanoma; 11.5% in the assay on M14 melanoma; 29.5% in the assay with HCT-15 colon; 8.29% (active) with HT29 colon; 83.3% with SNB-19 CNS; 49.8% in the assay on U251 CNS. Moreover, the growth with PC-3 prostate was 47.6%; in the assay with SK-MEL-5 melanoma it was 18.2%; in the assay on UACC-62 melanoma it was 65.5%; with LOX IMVI melanoma it was 64.3%; with SK-MEL-28 melanoma it was 69.4%.

(Values after PubChem BioAssay (NCI).)
